The structures appear in SMILES notation. In all, about 16,000 compounds went through this assay and about 5,700 (36%) were called active. Inconclusive results (about 24%) are left out. The list shows a part of the results. Unmarked numbers belong to inactive results. Calls follow the shape of the dose curve; as a rule, active = well fitted curve in the direction sought with a large enough effect; inconclusive = small, poorly fitted or top-dose-only effect, or effect the other way; inactive = no such curve, though single readings can be large or run the other way.
% is scaled to controls: 0 for no effect and ±100 for the full control effect.

The target of this experiment is Cytochrome P450 1A2 (Homo sapiens) (UniProt P05177). As to the kind of experiment: Cytochrome panel assay with activity outcomes. The note with it: recombinant CYP, pro-luciferin dealkylation, luminescence, p450-cyp1a2; series mostly up to 57.1 µM; activity, negative = inhibition: at the top concentration.
Sequence of Cytochrome P450 1A2 (Homo sapiens) (P05177 whole entry, looked up): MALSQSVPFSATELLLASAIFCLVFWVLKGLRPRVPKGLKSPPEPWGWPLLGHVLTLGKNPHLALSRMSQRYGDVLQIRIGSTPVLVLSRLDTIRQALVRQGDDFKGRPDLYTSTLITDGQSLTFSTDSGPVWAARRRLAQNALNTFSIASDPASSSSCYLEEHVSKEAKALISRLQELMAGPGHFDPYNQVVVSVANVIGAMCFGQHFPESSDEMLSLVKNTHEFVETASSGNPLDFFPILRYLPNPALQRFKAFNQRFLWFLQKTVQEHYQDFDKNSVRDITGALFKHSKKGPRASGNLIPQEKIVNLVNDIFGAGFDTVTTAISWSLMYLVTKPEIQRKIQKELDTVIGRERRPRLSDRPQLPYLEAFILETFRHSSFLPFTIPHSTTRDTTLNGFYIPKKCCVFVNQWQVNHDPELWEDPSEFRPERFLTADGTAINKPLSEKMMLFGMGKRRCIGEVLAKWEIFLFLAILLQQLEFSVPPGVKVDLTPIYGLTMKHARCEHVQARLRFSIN
In the case of `COc1cc(/C=N\NC(=O)C2C(=O)NCC2c2ccccc2)cc(OC)c1O` (configuration not stated), the AC50 (in general, the concentration at which the activity in the assay is half-maximal) was “inactive”. Still for that read-out and setting: in the case of `Cn1cccc1C(=O)N1CCC2(CCCN(c3cccc(-c4ccccc4)c3)C2)CC1` it was 15.8 µM (active). Same read-out and setting: in the case of `O=C(CCN1C(=O)c2ccccc2C1=O)Oc1ccc2ccccc2c1` it was 17.8 µM (active); in that of `COc1cc(/C=N/NC(=O)c2cccnc2)ccc1OC(=O)c1ccco1`, 12.6 µM (active); in that of `COc1cccc(Cn2c(=O)c(CCc3ccccc3)nc3cnc(N(C)C)nc32)c1`, 15.8 µM (active). Take `O=S(=O)(c1cnccc1N1CCN(CCO)CC1)N1CCCC1`: the activity, negative = inhibition is -8.25% [at 2.29 µM].

For `COc1ccc(C(=O)Nc2cc(Cl)ccc2OC(=O)c2ccc(OC)cc2)cc1`, the half-maximal activity concentration (AC50) is 10 µM (active).

In the case of `Cc1nc2ncnn2c(C)c1CCC(=O)NCc1ccccc1`, the “activity, negative = inhibition” value was -2.47%. Regarding `CCOC(=O)c1ccc(N2C(=O)CC(Nc3ccc(CCO)cc3)C2=O)cc1` (configuration not stated), the “activity, negative = inhibition” value was 6.03%. Same read-out and setting: the figure for `COc1cc2c(cc1OC)-c1cc(=Nc3c(C)cc(C)cc3C)n(C)c(=O)n1CC2` is -18.3%. For the molecule `N#CCCn1c(=O)c(-c2ccccc2)nc2cnc(OCc3ccccc3)nc21`, the AC50 was 3.16 µM (active). Take `CS(=O)(=O)N(CC(=O)Nc1cccc(F)c1)c1cccc([N+](=O)[O-])c1`: the “activity, negative = inhibition” value was -3.74%. Take `Cc1noc(C)c1COc1ccc(C(=O)NCC2CCCO2)cc1` (configuration not stated): the “activity, negative = inhibition” value is -17.4%. Take `COc1ccc(Oc2c(Cl)cnn(-c3ccccc3)c2=O)cc1`: the AC50 is 7.08 µM (active). `O=C(c1cnccn1)N1CCC2(CCN(Cc3nccs3)CC2)CC1`: the “activity, negative = inhibition” value is -8.84%.

In the case of `NCCNS(=O)(=O)c1ccc(N)cc1`, the “activity, negative = inhibition” value was -3.44% [at 11.4 µM]. As for `Oc1ccc(Cc2cc(Cl)cc(Cl)c2O)cc1Cl`, the AC50 was 1.58 µM (active). On the same count and under the same terms, the figure for `COc1ccccc1CNc1ncnc2ccc(-c3ccc(C(=O)N(C)C)cc3)cc12` is 12.6 µM (active). Same read-out and setting: in the case of `CCCCn1nnnc1SCC(=O)c1cc(Cl)ccc1OC` it was 4.47 µM (active); in that of `C#CCSc1nc(Cc2ccc(Cl)cc2)nc2ccccc12`, 1.26 µM (active). The same measure, in the same setting: the figure for `CCCN1CCC(=NNC(=O)c2ccc(Br)o2)CC1` is 8.91 µM (active). Turning to `CCOc1ccc(NC(=S)N(Cc2ccc(Cl)cc2)Cc2ccco2)cc1`, the concentration at half-maximal activity (AC50) was 3.55 µM (active). `Clc1ccccc1-c1nccc(NCCN2CCOCC2)n1`: the AC50 was 2 µM (active).

As for `COc1ccc2c(c1[N+](=O)[O-])CCC/C2=N/OC(=O)c1ccccc1SC`, the AC50 is 0.794 µM (active).

Take `CC1=N[C@@](C)(COC(=O)[C@]2(C)N[C@](C)(CO)CO2)COC1=O`: the activity, negative = inhibition was 6.88% [at 2.29 µM]. For the molecule `COc1ccc(C[C@H](N)C(=O)N[C@@H]2[C@H](O)[C@H](n3cnc4c(N(C)C)ncnc43)O[C@@H]2CO)cc1`, the “activity, negative = inhibition” value was -12% [at 25.6 µM]. Regarding `Cc1cccc[n+]1CC(=O)Nc1ccc([N+](=O)[O-])cc1Cl`, the “activity, negative = inhibition” value is -0.914%.

With `O=c1[nH]n(-c2cccc(Cl)c2)c2ncccc12`, the AC50 is 5.01 µM (active). On the same count and under the same terms, the figure for `COc1ccc(OC)c(NC(=O)c2c3c(nc4ccccc24)CCC3)c1` is 12.6 µM (active). `CCOc1ccc(C(F)(F)F)cc1NC(C)=O`: the AC50 is 0.1 µM (active). On to `COc1ccc(OC)c(/C=N/NC(=O)c2csc3ccccc23)c1`, for which the half-maximal activity concentration (AC50) was 3.16 µM (active).

Regarding `N[C@H](C(=O)O)c1ccc(C(=O)O)c(O)c1`, the “activity, negative = inhibition” value is -0.752%. As for `COCCNc1ncnc2ccc(-c3ccc(N(C)C)cc3)cc12`, the AC50 is 0.251 µM (active).

Take `C=CC[C@H](N)C(=O)O`: the “activity, negative = inhibition” value is -2.54%. Take `Cc1ccccc1-c1nc(Nc2ccncc2)c2ccccc2n1`: the AC50 was 0.794 µM (active). Turning to `Cc1cccc(-c2c3c(=O)n(C)c(=O)n(C)c3cn2C2CCCCC2)c1`, the “activity, negative = inhibition” value was -28.2%.

As for `CCCCn1nc2cc(C(=O)NCCCCc3ccccc3)ccc2c1OCC`, the “activity, negative = inhibition” value was 6.46%. On to `COc1ccccc1NC(=O)CC1COc2ccccc2O1` (configuration not stated), for which the AC50 is 7.08 µM (active). Regarding `C[N+]1(C)CCc2cc(O)c(O)cc2[C@H]1Cc1ccc(O)c(O)c1`, the activity, negative = inhibition was -12.1% [at 2.29 µM]. Still for that read-out and setting: the figure for `CCN=C(N)CSS(=O)(=O)O` is -10.1% [at 11.4 µM]; for `Cn1c(=O)c2c(nc(N/N=C\c3ccccc3C(=O)O)n2C)n(C)c1=O` it is 5.78% [at 11.4 µM]; for `CC(C)[C@H]1C(=O)C(C(N)=O)=C(O)[C@]2(O)C(=O)C3=C(O)c4c(O)ccc(N(C)C)c4C[C@H]3C[C@@H]12` it is -1.01%.

Take `Brc1ccc(/C=C/C=N/Nc2nc3ccccc3s2)cc1`: the AC50 was 2.24 µM (active). For `COC(=O)c1ccccc1NC(=O)c1cc2nc(C3CC3)cc(C(F)(F)F)n2n1`, the AC50 was 1.58 µM (active). On the same count and under the same terms, the figure for `COCCNc1nc(-c2ccccc2C(F)(F)F)nc2ccccc12` is 1.26 µM (active). The same measure, in the same setting: the figure for `COCCNc1nc(-c2ccccc2C)nc2ccccc12` is 1.26 µM (active). On the same count and under the same terms, in the case of `COCCNc1nc(-c2ccccc2Cl)nc2ccccc12` it was 0.126 µM (active).
